The campaign covered roughly 330,000 compounds. About 1,900 (0.58%) were called active. Not shown: some 4% with an inconclusive outcome. No stated cut-off is given here; in the data, inconclusive means inhibition above about 70% without an active follow-up result; inactive means below that. Not all results are given here. Measured potencies and affinities stand elsewhere.

This passage reports inhibition results from PubChem BioAssay AID449762 (Southern Research Specialized Biocontainment Screening …, 2010).

The experiment in a line: M. tuberculosis growth inhibition, HTS (AID 449762).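 Further: bacterial growth assessed after seven days of incubation.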 The note with it: M. tuberculosis H37Rv growth inhibition, 7H9 media; at 25 µM; active compounds read high.
`CC12CCC(C(=O)Nc3cccc4ccccc34)(C1Br)C2(C)C` (stereo unspecified): the inhibition is 5.17% (inactive). The same measure for `CCCCOc1ccc(-c2nc(SCC(N)=O)n[nH]2)cc1`: 48.6% (inactive); for `CCOc1ccc(-c2cnc(SCC(N)=O)nc2N)cc1`: 62.7% (inactive). To `CCC1(c2ccc(F)cc2)NC(=O)N(CC(=O)N2c3ccccc3NC(=O)C2(C)C)C1=O` (stereo unspecified) belongs 1.45% (inactive).

As to `CCOc1ccc(-n2c(Cc3ccccc3)nnc2SCc2c(C)noc2C)cc1`, the inhibition is -5.75% (inactive). For the compound `COc1cc(-c2nc3ccc4ccccc4c3c3c2CCC3)ccc1O`, the inhibition is -4% (inactive). `Oc1ccc(-c2nc3ccc4ccccc4c3c3c2CCC3)cc1O`: the inhibition is -2.27% (inactive). With `Cc1ccccc1NC(=O)CN1C(=O)NC2(CCc3ccccc32)C1=O` (stereo unspecified), the inhibition was 8.44% (inactive). To `Clc1ccc2c(NNc3ccccc3Cl)ccnc2c1` belongs 64.1% (inactive); to `C/C(=N/Nc1ccnc2cc(Cl)ccc12)c1ccc(N)cc1`, -2.9% (inactive). To `CC/C(=N\Nc1ccnc2cc(Cl)ccc12)c1ccc(O)cc1` belongs 9.75% (inactive); to `Oc1ccc(Nc2ccnc3cc(Cl)ccc23)cc1`, 7.94% (inactive); to `COc1ccc(OC2C(=O)N(Cc3ccc(F)cc3)C2c2cc(OC)c(OC)c(OC)c2)cc1` (stereo unspecified), 20.5% (inactive).

For `COc1ccc(S(=O)(=O)Cc2ccc(C(=O)NC3CCC(C)CC3)o2)cc1` (stereo unspecified), the inhibition is 1.75% (inactive). To `Cc1ccc(C(=O)CSc2nnc3n2CCCCC3)s1` belongs -7.99% (inactive); to `COCCCNC(=O)Nc1ccc2c(c1)N(C)C(=O)CS2`, 1.24% (inactive); to `O=C(CN(CCc1ccccc1)C(=O)CNS(=O)(=O)c1ccc(F)cc1)NCc1ccco1`, 1.92% (inactive). Regarding `CCCCN1CCNC[C@@H]1c1ccccc1`, the inhibition is -9.81% (inactive). The same measure for `CCOC1OC(=O)C(Cl)=C1Nc1cc(C)ccc1C` (stereo unspecified): -3.33% (inactive); for `CCOC1OC(=O)C(Cl)=C1Nc1ccc(C)cc1C` (stereo unspecified): 9.67% (inactive). The same measure for `Cc1ccc(NC(=O)C2CCN(C(=O)[C@@H]3Cc4ccccc4CN3)CC2)cc1`: 9.95% (inactive); for `O=C(COC(=O)c1cc2ccccc2oc1=O)Nc1cccc(S(=O)(=O)N2CCCCCC2)c1`: -4.32% (inactive); for `CCOC(=O)Cc1csc(NC(=O)CSc2nnnn2-c2ccc(F)cc2)n1`: -5.86% (inactive). The same measure for `CCc1nnc(NC(=O)CN2C(=O)NC3(CC(C)CC(C)(C)C3)C2=O)s1` (stereo unspecified): -0.6% (inactive); for `CCOC(=O)c1sc(NC(=O)CN2C(=O)NC3(CC(C)CC(C)(C)C3)C2=O)c(C(=O)OCC)c1C` (stereo unspecified): 5.68% (inactive); for `CSCC[C@H](NC(=O)c1cccc(S(=O)(=O)N2CCN(C)CC2)c1)c1nc2ccccc2[nH]1`: -7.51% (inactive). For `CC(C(=O)Nc1ccc2c(c1)OCCO2)n1nnc(-c2ccccc2)n1` (stereo unspecified), the inhibition is 0.15% (inactive). On to `Cc1nc(C)c(CCNC(=O)c2ccccc2Br)s1`, for which the inhibition is -5.7% (inactive).

`O=C(NCCc1ccccc1)C(=O)NN=C1CCCC1`: the inhibition was -3.67% (inactive). The same measure for `S=C(NC1CCCCC1)N1CCN(Cc2ccccc2)CC1`: -15.7% (inactive). Take `Cc1ccc(NC(=S)N/N=C2\CCCCC2C)cc1` (stereo unspecified): the inhibition is 5.06% (inactive). With `CC1CCCC/C1=N\NC(=S)Nc1ccccc1` (stereo unspecified), the inhibition is 0.51% (inactive). The same measure for `S=C(Nc1ccccc1)NC1CCN(Cc2ccccc2)CC1`: -9.83% (inactive); for `O=C(CC(=O)NN=C1CCCC1)NCCc1ccccc1`: 4.48% (inactive); for `Cc1cccc(C)c1NC(=S)NCCc1ccccn1`: 3.14% (inactive).

For `CC1(C)C[C@H](O)[C@@]23C[C@@H](OC2=O)[C@]2(C)C(=CCC4[C@@]5(C)CC[C@H](O)C(C)(C)C5CC[C@]42C)[C@@H]3C1` (stereo partly specified), the inhibition is 3.65% (inactive). To `CCOC(=O)c1cc(CC)sc1NC(=O)COC(=O)C1CCC1` belongs -15.8% (inactive). The same measure for `Cc1cccc(C)c1NC(=O)CN1N=NC2C(=O)N(c3cccc(Cl)c3)C(=O)C21` (stereo unspecified): 2.55% (inactive). To `CN(C)S(=O)(=O)c1cccc(NC(=O)CSc2nc3ccccc3[nH]2)c1` belongs -2.08% (inactive). For the compound `O=C(Nc1nnc(C2CC2)s1)c1cncc(Br)c1`, the inhibition was 5.39% (inactive). With `COc1ccc(CNC(=O)C(=O)NCCC2CCCCN2S(=O)(=O)c2cccs2)cc1` (stereo unspecified), the inhibition was 5.17% (inactive). As for `COc1ccc(CCNC(=O)C(=O)NCC2OCCN2S(=O)(=O)c2ccc(C)cc2)cc1OC` (stereo unspecified), the inhibition is -6.63% (inactive). To `Cc1ccc(NC(=O)N2CCCC2C(=O)NCC2CCCCC2)cc1` (stereo unspecified) belongs 5.67% (inactive); to `Clc1ccc(Cl)c(-c2ccc(/C=N/c3ncn[nH]3)o2)c1`, 8.33% (inactive). To `Cc1cc(C(=O)N/N=C/c2ccc(-c3ccc(C)c(Cl)c3)o2)n[nH]1` belongs 42.8% (inactive). The same measure for `Cc1ccc(/C=N/n2c(COc3ccccc3)n[nH]c2=S)cc1`: 6.13% (inactive); for `Cc1ccc(NC(=O)COC(=O)Cc2c[nH]c3ccccc23)cc1C`: -4.13% (inactive). Take `O=C(COC(=O)CCc1c[nH]c2ccccc12)Nc1ccc([N+](=O)[O-])cc1`: the inhibition was 2.33% (inactive). For the compound `COc1cc(/C=C/C(=O)OCC(=O)NCCC2=CCCCC2)cc(OC)c1OC`, the inhibition was 2.02% (inactive).

Take `Cc1ccccc1NS(=O)(=O)c1ccc(C(=O)N2CCN(c3ccccc3O)CC2)cc1`: the inhibition is 4.31% (inactive). On to `Cc1cccc(NS(=O)(=O)c2ccc(C(=O)N3CCCC3)cc2)c1C`, for which the inhibition is -8.71% (inactive). To `OC(COCc1ccc(Cl)cc1)CN1CCCCC1` (stereo unspecified) belongs 1.29% (inactive); to `C=CCNC(=O)/C(C#N)=C\c1cc(Cl)c(OCC)c(OC)c1`, 7.41% (inactive); to `COc1cccc(CN(C)C(=O)CSCC(=O)Nc2cccc(C)c2)c1OC`, -5.41% (inactive).

On to `CC(C)C(=O)N=c1sc2cc(F)cc(F)c2n1C`, for which the inhibition is -9.4% (inactive).

For the compound `O=C(NCc1cccs1)c1cccc(Nc2nc3ccc(Br)cc3[nH]2)c1`, the inhibition is -11% (inactive).

Take `O=C(NCC1CC1)c1ccc(Nc2nc3ccc(Br)cc3[nH]2)cc1`: the inhibition was -0.43% (inactive). In the case of `CC(=O)Oc1ccc(-c2cccc(C(=O)NCCO)c2)cc1`, the inhibition is -0.93% (inactive). As to `O=S(=O)(NC1CCCCC1Nc1ccccc1)c1ccccc1` (stereo unspecified), the inhibition is -7.27% (inactive). The same measure for `O=C(CN(c1ccc(F)cc1)S(=O)(=O)c1ccc2c(c1)OCCO2)N1CCOCC1`: 1.58% (inactive); for `CCCCCC(=O)NCc1c(C(F)(F)F)nn(C)c1N1CCOCC1`: -1.96% (inactive); for `O=C(CN1CCNC(=O)C1)NCCc1ccc(Cl)cc1Cl`: -0.1% (inactive). The same measure for `O=C(C[N+]12CCN(CC1)CC2)NCCc1ccc(Cl)cc1Cl`: -3.14% (inactive); for `COc1ccc(OC)c(NC(=O)c2cccnc2Sc2cc(C)ccc2C)c1`: 8.29% (inactive); for `Cc1ccc(S(=O)(=O)n2ccc3c(OCCOCCSCC(NC(=O)OC(C)(C)C)C(=O)O)cccc32)cc1` (stereo unspecified): 0.6% (inactive).

Regarding `CC(C)(C)c1ccccc1OCCOCCNCc1ccccc1`, the inhibition is 2.6% (inactive).

Turning to `O=C(CSc1nc2ccccc2[nH]1)Nc1ccc2[nH]c(=O)[nH]c2c1`, the inhibition was 8.79% (inactive). To `CC(=O)Nc1ccc(NC(=O)CSc2ncnc3sc(C)c(C)c23)cc1` belongs -0.3% (inactive); to `CNc1nc(-c2ccc3c(c2)CCN3C(=O)c2ccccc2F)c(C)s1`, 9.7% (inactive).

Turning to `O=C1/C(=C/c2ccccn2)SC(=S)N1NS(=O)(=O)c1ccccc1`, the inhibition was 5.72% (inactive). The same measure for `CCC(=O)NCCCCCCCCCNC(=O)CC`: -4.93% (inactive). To `CCC(=O)NCCCCCCNC(=O)CC` belongs 0.18% (inactive); to `C=CCn1c(SCC(=O)Nc2ccccc2F)nnc1C(C)NC(=O)c1ccccc1F` (stereo unspecified), -12.4% (inactive); to `Cc1ccc(-c2c(C)n([O-])c3c([n+]2=O)CCCCC3)cc1`, -3.38% (inactive). To `CC(C)C[C@H](NC(=O)OC(C)(C)C)c1nnc(SCc2ccccc2)o1` belongs -3.57% (inactive); to `CCCCSc1nnc([C@H](CC(C)C)NC(=O)OC(C)(C)C)o1`, -2.58% (inactive).

Regarding `COc1ccc(C)cc1S(=O)(=O)NCc1cccs1`, the inhibition was 1.39% (inactive). To `O=C(NCCc1ccc(Cl)cc1)c1ccc(OCC2CCCO2)cc1` (stereo unspecified) belongs 5.17% (inactive). To `O=C(NC1CCCCC1)N1CCN(Cc2nc3ccccc3c(=O)[nH]2)CC1` belongs -4.69% (inactive); to `COc1ccc(NC(=S)NC(=O)C2CCC2)cc1`, -0.22% (inactive). The same measure for `CC(=O)Nc1ccc(NC(=S)NC(=O)C2CCCC2)cc1`: -8.34% (inactive); for `Cn1nc(C(F)(F)F)c(C(=O)Nc2ccc(F)cc2F)c1Sc1ccc(Cl)cc1`: -9.99% (inactive). Turning to `COc1ccc(-c2ccc3oc(-c4ccsc4)cc(=O)c3c2)cc1F`, the inhibition is -0.47% (inactive).

Regarding `COc1cc(-c2ccc3oc(-c4ccsc4)cc3c2)cc(OC)c1OC`, the inhibition was 0.64% (inactive). The same measure for `O=C1c2ccccc2C(=O)N1CCc1csc(-c2cccc(F)c2)n1`: 3.85% (inactive). To `COC(=O)CC1C(=O)NCCN1C(=O)c1ccccc1` (stereo unspecified) belongs -6.14% (inactive); to `Brc1ccc2nc(N3CCN(c4ccccc4)CC3)sc2c1`, -4.96% (inactive). To `Brc1cccc2sc(N3CCCC3)nc12` belongs 6.95% (inactive). With `COc1ccc(C(=O)Nc2ccccc2C(=O)NCCN2CCOCC2)cc1OC`, the inhibition was 4.9% (inactive). To `O=C(COC(=O)c1ccc2c(c1)OCCO2)Nc1cccc(S(=O)(=O)N2CCOCC2)c1` belongs 9.61% (inactive). `COCCNC(=S)N/N=C(\C)c1ccccc1OC`: the inhibition was -6.36% (inactive).

As for `COc1ccccc1C(=O)NNC(=O)CCC(=O)NCc1ccccc1`, the inhibition is -3.02% (inactive). Take `COc1ccccc1C(=O)NCc1ccccc1`: the inhibition is 10.8% (inactive). For `C/C(=N\NC(=S)NCc1ccccc1)c1ccc(Br)cc1`, the inhibition was 6.33% (inactive). To `CSc1ccccc1NC(=O)Nc1cccc(F)c1` belongs 1.3% (inactive). `CC(C)(C)N(Cc1ccccc1)C(=O)COC(=O)CNC(=O)c1ccco1`: the inhibition was 5.79% (inactive).

The inhibition is the change of the read-out against control, counted positive when it falls.
